63 compounds from PubChem BioAssay AID2551 (National Center for Advancing Translational Sciences (NCATS), 2010) can be followed below.

About 17,000 (5.5%) of roughly 310,000 compounds were called active. Entries that show only a call come without a potency. About 11% were inconclusive and are not listed. Calls follow the shape of the dose curve; as a rule, active = well fitted inhibition curve with a large enough effect; inconclusive = small, poorly fitted or top-dose-only effect, or effect the other way; inactive = no such curve, though single readings can be large or run the other way. For the sample, actives were picked, then their nearest neighbours and some compounds at random. Where a SMILES comes first, the peptide text is derived from it. [ ]: non-standard residue; d: D form. The star is where a group is joined. ξ: configuration not given here. Cbz = O=C(OCc1ccccc1)*; ξL = CC(C)CC(N)C(=O)O; ξP = O=C(O)C1CCCN1
Potency is read from the fitted curve at half-maximal effect.

Chain of Nuclear receptor ROR-gamma (Mus musculus) (P51450 whole entry, looked up, the tested form may be a part): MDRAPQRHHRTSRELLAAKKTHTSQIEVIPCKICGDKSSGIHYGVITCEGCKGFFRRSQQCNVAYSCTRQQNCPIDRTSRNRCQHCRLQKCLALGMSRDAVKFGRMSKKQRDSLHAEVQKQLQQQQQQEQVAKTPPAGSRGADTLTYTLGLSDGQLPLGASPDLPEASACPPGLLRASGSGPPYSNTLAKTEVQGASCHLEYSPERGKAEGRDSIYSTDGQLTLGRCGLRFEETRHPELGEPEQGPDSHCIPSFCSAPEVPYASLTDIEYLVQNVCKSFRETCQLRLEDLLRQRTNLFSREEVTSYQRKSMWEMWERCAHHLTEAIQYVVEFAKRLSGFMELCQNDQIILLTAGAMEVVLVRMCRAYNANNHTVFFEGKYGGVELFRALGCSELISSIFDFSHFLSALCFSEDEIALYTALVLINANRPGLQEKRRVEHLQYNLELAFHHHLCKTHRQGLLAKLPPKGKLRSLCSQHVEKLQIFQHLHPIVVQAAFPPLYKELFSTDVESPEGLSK

This assay deals with Nuclear receptor ROR-gamma (Mus musculus) (UniProt P51450). Nature of the assay: qHTS for inhibitors of ROR gamma transcriptional activity. Also: nearly all actives have a fitted effect of over 60% in size. As to conditions: Drosophila S2 Gal4-RORgamma UAS-luciferase reporter, 20 h; series mostly up to 53.6 µM. An outline of the steps:
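In this cell-based reporter format, copper sulfate (700 uM final) drives Gal4–ROR gamma fusion expression from a metallothionein promoter in Drosophila Schneider cells; compounds preincubated 1 hr, reporter read after 20 hr at ambient temperature.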
(In qHTS, concentration-response curves come from the screen itself.)
With `COc1ccccc1N1CCC(N2CCN(CC(C)(C)C)C(CCO)C2)CC1` (stereo not drawn), the Potency result was “inactive”.
The same measure, in the same setting: for `O=C(O)c1ccc(/C=N/NC(=O)c2ccc(Br)cc2)cc1` the value was “inactive”.
As to `Cc1ccc([N+](=O)[O-])cc1S(=O)(=O)N1CCCN(C)CC1`, the Potency entry is “inactive”.
Still for that read-out and setting: in the case of `Cc1ccccc1N1CC(C(=O)Nc2ccc3c(c2)OCO3)CC1=O` (stereo not drawn) it was “inactive”.
On the same count and under the same terms, in the case of `OC(c1nc2ccc(F)cc2[nH]1)C(O)c1nc2ccc(F)cc2[nH]1` (stereo not drawn) it was “inactive”.
Same read-out and setting: in the case of `O=C(CCCCCNC(=O)c1ccccc1)N/N=C/c1ccccc1` it was “inactive”.
On to `CC(C)C(=O)Nc1cccc(NC(=O)c2ccc([N+](=O)[O-])cc2Cl)c1`, for which the Potency entry is “inactive”.
For `O=C(/C=C/c1ccc2c(c1)OCO2)NCc1cn2cc(Cl)ccc2n1`, the Potency entry was “inactive”.
Take `CCn1c(SCC(=O)NC2CCCC2)nnc1-c1ccoc1C`: the Potency entry was “inactive”.
The same measure, in the same setting: in the case of `Oc1ccc(N=Nc2nccs2)c(O)c1` it was 7.08 µM (active); in that of `Cc1ccc2[nH]c(=O)c(CC(=O)O)c(-c3ccccc3)c2c1`, “inactive”.
Still for that read-out and setting: for `O=S(=O)(ON(c1ccccc1)S(=O)(=O)c1ccccc1)c1ccccc1` the value was “inactive”; for `Cc1occc1C(=O)NNC(=S)NCC(C)C`, “inactive”.
On the same count and under the same terms, for `Cc1ccccc1CNC(=O)CCC(=O)N1Cc2ccccc2Oc2ncccc21` the value was “inactive”; for `CC(C)CN(CC(C)C)C(=O)CN1c2cccc3cccc(c23)S1(=O)=O`, “inactive”; for `O=C(Nc1ccc2nccnc2c1)c1ccco1`, “inactive”.
Take `C(=N\Nc1ccc2ccccc2n1)/c1ccc2c(c1)OCO2`: the Potency is 8.91 µM (active).
Same read-out and setting: in the case of `CCOc1ccc(NC(=O)CC(Cc2ccc(Cl)cc2)C(=O)O)cc1` (stereo not drawn) it was “inactive”; in that of `Cc1cccn2c(=O)c(C=O)c(Nc3ccc(S(N)(=O)=O)cc3)nc12`, “inactive”; in that of `O=C(N/N=C\c1cccc(Br)c1)c1ccccc1-n1cccc1`, “inactive”.
Same read-out and setting: for `CCCCNC(=O)C(=O)c1ccccc1NC(C)=O` the value was “inactive”; for `Cc1cccc(N(Cc2ccccc2)C(=O)c2ccccc2F)c1`, “inactive”; for `NC(=O)CSc1c[nH]c2ccccc12`, “inactive”.
Consider `CSc1cccc(NC(=S)N(C(C)C)C(C)c2ccccn2)c1` (stereo not drawn), for which the Potency was 22.4 µM (active).
As for `Cc1cccc(NC(=O)c2nc(S(=O)(=O)Cc3ccccc3)ncc2Cl)c1`, the Potency was 7.08 µM (active).
The same measure, in the same setting: for `Cc1cc(=O)oc2cc(OCC(=O)N3CCN(c4ccc(F)cc4)CC3)c(Cl)cc12` the value was “inactive”.
Still for that read-out and setting: in the case of `COCCCNc1nc2c(-c3cccc(C)c3)nnn2c2ccc(Cl)cc12` it was “inactive”.
Consider `C=CCNC(=O)c1ccc2c3n(nc2c1)-c1ccc(C)cc1CO3`, for which the Potency was 7.08 µM (active).
As to `Oc1ccc2ccccc2c1N=Nc1nccs1`, the Potency is 1.26 µM (active).
As for `COc1cccc(NC(=O)c2nn(-c3ccc(OC)cc3OC)c(=O)c3ccccc23)c1`, the Potency result is “inactive”.
In the case of `Cc1ccc(OCC(=O)NNC(=S)NCc2ccccc2)cc1`, the Potency was 1.26 µM (active).
Still for that read-out and setting: for `CCCCCCC(O)(CCN1CCCCC1)c1ccccc1` (stereo not drawn) the value was “inactive”; for `CC(C)CC(NC(=O)C1CCCN1C(=O)[C@@H](C)NC(=O)OCc1ccccc1)C(=O)NCC(N)=O` (stereo partly drawn) (Cbz-[dA][ξP][ξL]G-NH2), “inactive”; for `O=C(NC(=S)Nc1ccc(Cl)c(C(=O)O)c1)c1cncc(Br)c1`, “inactive”.
In the case of `FC(F)(F)c1nc2ccccc2nc1N/N=C/c1ccc(Cl)cc1`, the Potency was 5.62 µM (active).
On the same count and under the same terms, for `COc1ccc(-c2nc(N)ncc2-c2ccc(Cl)cc2)c(O)c1` the value was “inactive”.
Regarding `O=C(OCc1ccc([N+](=O)[O-])cc1)C1CC(=O)N(Cc2ccccc2Cl)C1` (stereo not drawn), the Potency result is “inactive”.
For `COc1ncnc2sc3c(c12)CCCC3`, the Potency result is “inactive”.
On the same count and under the same terms, in the case of `CC(C)(C)c1ccc(C(CC(=O)O)NS(=O)(=O)Cc2ccccc2)cc1` (stereo not drawn) it was “inactive”.
Same read-out and setting: in the case of `Cc1c(Cl)cccc1NC(=O)CSc1ccc(-c2cccnc2)nn1` it was “inactive”; in that of `CCCN1CCn2c3c(c4cc(Br)ccc42)CCCC31` (stereo not drawn), “inactive”.
Still for that read-out and setting: in the case of `COc1cc(N=Cc2c(O)[nH]c3ccccc23)cc(OC)c1OC` it was “inactive”; in that of `COc1ccc(C)cc1Nc1n[n+](-c2ccccc2)c(-c2cccc(Cl)c2Cl)s1`, 6.31 µM (active).
For `CCCNC(=O)COc1coc(CN2CCN(Cc3ccccc3)CC2)cc1=O`, the Potency entry was “inactive”.
Take `COc1cccc(CNC(=O)c2cccnc2Sc2ccc(Cl)cc2)c1`: the Potency result is “inactive”.
In the case of `COc1cc(C(=O)Nn2c(CC(C)C)nc3ccccc3c2=O)cc(OC)c1OC`, the activity change, negative = inhibition was -37% [at 1.91 µM] (inactive).
With `CCc1cccc(OC2OC(CO)C(O)C(O)C2NC(C)=O)c1` (stereo not drawn), the Potency entry is “inactive”.
Still for that read-out and setting: for `C/C(=N\NC(=O)c1ccc2ccccc2c1)c1cccnc1` the value was “inactive”; for `CCOc1cc(N2CCOCC2)c(OCC)cc1NC(=O)COc1cccc2cccnc12`, “inactive”.
Still for that read-out and setting: in the case of `Cc1cccc(C(=O)NCCCN2CCCC2=O)c1` it was “inactive”; in that of `COc1ccccc1-c1cnn2c(N3CCOCC3)cc(C)nc12`, “inactive”.
`Cc1cccc(NC(=S)NCCc2ccc(F)cc2)c1C`: the Potency was 2 µM (active).
For the compound `Fc1cc(F)c2nc(Nc3nc4c(F)cccc4s3)sc2c1`, the Potency is 3.98 µM (active).
Take `COc1ccc(-n2c(=O)[nH]c3cc(C(=O)NCCc4ccc(OC)c(OC)c4)ccc3c2=O)c(OC)c1`: the Potency entry is “inactive”.
The same measure, in the same setting: for `CCOC(=O)C1=C(c2ccc(OC)cc2)C(=O)c2ccccc2C1=O` the value was 6.31 µM (active); for `Cc1noc(C)c1CSCC(=O)N(CCC(C)C)c1c(N)n(Cc2ccccc2)c(=O)[nH]c1=O`, “inactive”; for `O=C(C1CC(=O)N(c2ccc(F)cc2)C1)N1CCN(c2ccccc2)CC1` (stereo not drawn), “inactive”.
On the same count and under the same terms, for `c1ccc(NCc2cccc3ccccc23)nc1` the value was “inactive”; for `CCOC(=O)Nc1sc(C(=O)N(C)C)c(C)c1C(=O)OCC`, “inactive”.
Turning to `CN(C)CCN(Cc1ccccc1)S(=O)(=O)c1csc(C(N)=O)c1`, the Potency result was “inactive”.
Same read-out and setting: for `CN(C(=O)CCNC(=O)Cn1ccc2ccccc2c1=O)c1ccc(Br)cc1` the value was “inactive”.
On to `CN(Cc1ccccc1)C(=O)C1CCCN(c2ncnc3c2nc2n3CCCCC2)C1` (stereo not drawn), for which the Potency entry was “inactive”.
On the same count and under the same terms, for `NC(=O)c1ccccc1NC(=O)c1ccccc1F` the value was “inactive”.
